Reference: PubChem BioAssay
A number with no mark means an inactive call. The list shows a part of the results. Active and inactive are the calls of the source. Cut-off read from the data, not from the text of the source, unless noted: active = inhibition above about 28%; inactive = the rest.

target: Photoreceptor-specific nuclear receptor (Homo sapiens) (UniProt Q9Y5X4); assay: NR2E3 agonist confirmation in cells, cell-based, luminescence, CHO-S two-hybrid (AID 624378;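 active = average inhibition above a cutoff equal to the mean inhibition of all tested compounds plus one SD, cut at about 70% in these data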;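 note: 0% = DMSO in NR2E3 cells and 100% = DMSO in cells lacking NR2E3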); details: CHO-S mammalian two-hybrid NR2E3-NCOR, luciferase luminescence; at 3.98 µM; hits give high values
Sequence (Q9Y5X4 whole entry, looked up): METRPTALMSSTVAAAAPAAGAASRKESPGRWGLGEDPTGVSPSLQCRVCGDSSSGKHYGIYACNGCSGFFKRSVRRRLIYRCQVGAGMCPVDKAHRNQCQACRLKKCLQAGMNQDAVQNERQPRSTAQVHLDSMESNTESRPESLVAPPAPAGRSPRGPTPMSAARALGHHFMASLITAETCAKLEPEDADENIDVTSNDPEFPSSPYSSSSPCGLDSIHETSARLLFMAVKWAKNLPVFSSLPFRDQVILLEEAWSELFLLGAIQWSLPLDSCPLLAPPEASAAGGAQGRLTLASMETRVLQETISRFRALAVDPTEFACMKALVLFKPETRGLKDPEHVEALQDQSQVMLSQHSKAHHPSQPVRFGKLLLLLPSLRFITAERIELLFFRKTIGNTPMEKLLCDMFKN

Row | Compound | inhibition
1 | COc1cccc(CNc2nc(NCc3cccs3)nc3ccsc23)c1 | 67.6%
2 | C#Cc1ccc(NC(=O)C2(C)CCN2C(=O)Cc2ccc(-c3ccccc3)cc2)cc1 (stereo unspecified) | 50.6%
3 | CCCOc1ccc(Cc2c(Cl)nc(SC)nc2NC)cc1 | 94.6% (active)

tested on: not listed separately; assay: GAL4-VP16 reporter modulators, confirmation, counter-screen for NR2E3 agonist project, cell-based, luminescence, CHO-S, high throughput (AID 624379;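 active = mean inhibition above a cutoff equal to the average over all tested compounds plus one standard deviation, cut at about 70% in these data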;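 note: luciferase from a UAS reporter driven by GAL4-VP16 transactivation; 0% = DMSO with VP16-transfected cells and 100% = DMSO with cells lacking VP16; higher means less reporter light so more repression of VP16 activity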); details: CHO-S GAL4-VP16 luciferase reporter, at 3.98 µM, hits give high values

Row | Compound | inhibition
4 | COc1cccc(CNc2nc(NCc3cccs3)nc3ccsc23)c1 | 47.4%
5 | C#Cc1ccc(NC(=O)C2(C)CCN2C(=O)Cc2ccc(-c3ccccc3)cc2)cc1 (stereo unspecified) | 52.9%
6 | CCCOc1ccc(Cc2c(Cl)nc(SC)nc2NC)cc1 | 85.9% (active)

tested on: not listed separately; assay: StAR promoter reporter inhibitors, counter-screen for LRH-1 inverse agonist project, cell-based, luminescence, high throughput (AID 651611); details: StAR promoter luciferase reporter counterscreen, at 3.6 µM, hits give high values

Row | Compound | inhibition
7 | Cc1cccc(-n2c(CNC(=O)c3ccccc3)nnc2SCC(=O)Nc2nccs2)c1 | 10.2%
8 | CN(C)CCNc1ccc2nnn3c4ccc(O)cc4c(=O)c1c23 | 47.1% (active)
9 | Cc1sc2ncnc(NCC3COc4ccccc4O3)c2c1C (stereo unspecified) | 18%
10 | Cc1nc2ccc(NC(=O)c3cc(S(=O)(=O)N(C)c4ccccc4)ccc3Cl)cc2s1 | 30.4% (active)
11 | CN(C)CCN1C(=O)c2cccc3cc([N+](=O)[O-])cc(c23)C1=O | 67% (active)
12 | CCc1c(C)nc2ncnn2c1NCCc1ccc(OC)cc1 | 46.9% (active)
13 | Cc1c(C(C)C)c(=O)n(-c2ccc(S(=O)(=O)NCc3ccccc3)cc2)n1C | 16.5%
14 | O=C(CSc1nnnn1C1CC2CCC1C2)Nc1ccnc2ccccc12 (stereo unspecified) | 30% (active)
15 | CC1(C)CC(N2CCCC2)=CC(=[N+]2CCCC2)C1 | 12%
16 | CC1(C)CC(N2CCCC2)=CC(=[N+]2CCCCC2)C1 | 21.4%
